Most compounds without a hit are left out; they make up all but 7.4% or so of the library.
Rab9 prom act – qHTS Assay for Rab9 Promoter Activators; Huh7 Rab9 promoter-luciferase reporter, luminescence, 24 h; Potency, µM (series often up to 9.22 µM), for inactives: at the highest dose activation, negative = inhibition, most hits filed as activators; 320,000 tested, 2.8% active; further: % of control where 0% means no effect; nearly all actives have a fitted effect of over 60% in size
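Luminescence from Amplite-detected luciferase (10 minutes, ambient) reports Rab9 promoter activation. Before that, stable Rab9-luciferase Huh7 cells (1500/well, reduced-serum OP-MEM I plus 10% FBS) were exposed to compound for 24 hours at 37C.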
NPC1 promoter act – qHTS Assay for NPC1 Promoter Activators | 320,000 tested, 2.4% active | Potency, µM (series often up to 9.22 µM), without a hit: at the highest dose activation, usual class: activators | Huh7 NPC1 promoter luciferase reporter, 24 h; further: % of control where 0% means no effect; nearly all actives have a fitted effect of over 60% in size
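Huh7 cells stably carrying NPC1 promoter–luciferase, plated in Opti-MEM with 10% FBS for 2 h, were exposed to compound in DMSO for 24 h at 37 °C; luciferase reagent was added for 10 min and luminescence read.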
ELG1 genotox – qHTS screen for small molecules that induce genotoxicity in human embryonic kidney (HEK293T) cells expressing luciferase-tagged ELG1; HEK293T ELG1-luciferase reporter, luminescence, 16 h; Potency, µM (doses to about 46 µM), inactives show at the highest dose activity change, positive = activation, hits mostly activators; 330,000 tested, 1.3% active; further: % of control where 0% means no effect; nearly all actives have a fitted effect of over 60% in size
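Quantitative HTS format in 1536-well plates. HEK293T ELG1-luciferase reporter cells receive test compound and are incubated 16 hr at 37 °C, 5% CO2; ONE-Glo added, 30 min room temperature, then luminescence read.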
FLuc modulator – qHTS profiling assay for firefly luciferase inhibitor/activator using purifed enzyme and Km concentrations of substrates (counterscreen for miR-21 project); purified FLuc, Km substrates, luminescence inhibition; 360,000 tested, 6.9% active; Potency, µM (top dose mostly 57.5 µM), without a hit: at the top dose activity change, negative = inhibition, actives largely listed as inhibitors; Luciferin 4-monooxygenase (Photinus pyralis), P08659; AID 588342, 2011;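 further: plate controls were vehicle for no effect and reference inhibitor for full effect; nearly all actives have a fitted effect of over 55% in size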
Target sequence (P08659 whole entry, looked up): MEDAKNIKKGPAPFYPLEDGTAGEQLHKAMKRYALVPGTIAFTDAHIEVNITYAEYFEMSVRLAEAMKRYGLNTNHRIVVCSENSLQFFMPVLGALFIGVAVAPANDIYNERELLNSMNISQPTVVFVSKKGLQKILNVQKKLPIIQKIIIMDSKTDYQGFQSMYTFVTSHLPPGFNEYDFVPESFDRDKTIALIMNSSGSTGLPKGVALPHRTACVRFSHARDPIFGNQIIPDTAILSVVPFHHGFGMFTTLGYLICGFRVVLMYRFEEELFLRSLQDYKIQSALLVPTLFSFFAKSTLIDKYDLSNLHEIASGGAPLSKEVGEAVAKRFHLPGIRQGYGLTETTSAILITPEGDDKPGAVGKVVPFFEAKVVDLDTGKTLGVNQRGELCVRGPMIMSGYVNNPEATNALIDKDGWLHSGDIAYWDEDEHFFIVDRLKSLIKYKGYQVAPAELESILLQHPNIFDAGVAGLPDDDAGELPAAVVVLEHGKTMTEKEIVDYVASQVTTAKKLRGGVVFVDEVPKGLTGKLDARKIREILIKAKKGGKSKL
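Purified P. pyralis luciferase, 10 nM final, with Km-level 10 uM D-luciferin and 10 uM ATP in 50 mM Tris acetate pH 7.5, 10 mM Mg acetate, 0.01% Tween-20, 0.05% BSA; 6-point qHTS titration about 60 µM downward; luminescence read.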
SMN2 splice up – qHTS Assay for Enhancers of SMN2 Splice Variant Expression. 210,000 tested, 2.8% active. AID 1458, 2008. HEK293 SMN2-luciferase splicing reporter, luminescence, 30-36 h. Potency, µM (titrated, usually from 46.1 µM), for inactives: top-dose activity change, positive = activation, actives largely listed as activators; further: % of control where 0% means no effect; nearly all actives have a fitted effect of over 55% in size
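qHTS luciferase splicing reporter: luminescence rises when SMN2 exon 7 is included in transfected HEK293 cells. Compound exposure lasted 30-36 h at 37C, with 4.5 mM final sodium butyrate as control, followed by a ONE-Glo read.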
Numbers without * were called inactive; ? = inconclusive; · = no result shown; [ ] = another dose, or the depositor's remark. The call rests on the fitted dose curve; in most records, active means well fitted curve in the direction sought with a large enough effect; inconclusive means small, poorly fitted or top-dose-only effect, or another doubt; inactive means no such curve, though single readings can be large; an effect the other way counts as inactive or inconclusive. Potency means the concentration at half of the fitted maximal effect.

SMILES	Rab9 prom act	NPC1 promoter act	ELG1 genotox	FLuc modulator	SMN2 splice up
COc1ccc(-c2cc(-c3ccccc3O)[nH]n2)cc1	3.2µM*	1.8µM*	?	0.85µM*	·
CCOC(=O)c1cccc(NC(=O)/C=C/c2cccc([N+](=O)[O-])c2)c1	16%	0%	2%	-11%	-22%
C=C1C(=O)C=C2CN(C(=O)c3ccccc3)[C@@](Cc3ccc(OC)cc3)(C(=O)OC)[C@@H]12	·	·	·	·	-97%
N#C/C(=C\c1ccc([N+](=O)[O-])cc1)c1ccccn1	?	1.6µM*	?	?	·
Cc1ccc(C)c(S(=O)(=O)NCCc2csc(-c3ccc(Cl)cc3)n2)c1	·	·	·	4%	·
Cc1oc(-c2ccc3c(c2)OCCO3)cc1C(=O)NCC(=O)O	-6%	-5%	-7%	-3%	·
CCOc1ccc(C(=O)Nc2ccc(CN3CCOCC3)cc2)cc1Br	4%	1%	-6%	13µM*	·
COc1ccc(C2Nc3ccccc3C(=O)N2Cc2ccccc2)cc1COc1ccc(Cl)cc1Cl (stereo not given)	2%	-3%	·	13%	·
COc1cccc(C(=O)Nc2ccc(N3CCN(S(C)(=O)=O)CC3)cc2)c1	25%	29%	15%	-18%	16%
O=C(N/N=C\c1ccncc1)c1ccccc1O	-1%	13%	-5%	9.5µM*	25%
Cc1ccccc1Nc1c(-c2c[nH]c3ccccc23)nc2ccccn12	·	·	·	5%	22%
COc1cc(NC(=O)C2CCN(S(=O)(=O)c3c(C)noc3/C=C/c3cccs3)CC2)cc(OC)c1	·	·	·	-2%	-4%
COc1ccc(Cl)cc1NC(=O)Cn1c(=O)n(Cc2cccs2)c(=O)c2cccnc21	·	·	·	-7%	-6%
CCOC(=O)CCn1cnc2onc(-c3cc(OC)ccc3Cl)c2c1=O	·	·	·	-6%	17%
Cc1cccc(NC(=O)CSc2nnc(NC(=O)C3CCC3)s2)c1	1%	1%	-2%	-4%	·
CC(C)Nc1oc(-c2ccccc2)nc1-c1cccc2ccccc12	·	·	·	·	10%
O=S(=O)(c1ccc(OCc2nc3ccccc3s2)c(Cl)c1)N1CCOCC1	?	?	9.2µM*	-19%	19%
Cc1c(/C=N/NC(=O)c2cc(=O)[nH]c(=O)[nH]2)c2ccccn2c1C(=O)c1ccccc1	-2%	0%	-2%	24µM*	-16%
C(=N\Nc1nncc2ccccc12)/c1ccccc1	1.4µM*	1.1µM*	?	0.54µM*	·
Cc1cc(OCC(=O)N(C)C2CCCCC2)ccc1Cl	0.63µM*	0.35µM*	26%	2.7µM*	?
O=C(/C=C/Nc1ccc(Br)cc1F)c1ccccc1	0.45µM*	1.3µM*	?	0.11µM*	-43%
Cc1ccc(C(=O)c2sc(Nc3ccc(F)cc3)nc2N)c(C)c1	·	·	·	-8%	·
Cc1ccnc(N/C=C/C(=O)c2ccc(Br)cc2)c1	1.1µM*	1.6µM*	?	0.95µM*	·
COc1ccccc1CNC(=O)c1ccc(N2CCCC2)c(NC(=O)NCc2ccccc2)c1	·	·	·	-1%	·
CC1CC[C@@]2(C(=O)O)CC[C@]3(C)C(=CCC4[C@@]5(C)CCC(O)C(C)(C)C5CC[C@@]43C)C2C1C (stereo not given in full)	·	·	·	·	11%
SMILES	Rab9 prom act	NPC1 promoter act	ELG1 genotox	FLuc modulator	SMN2 splice up
COC(=O)c1ccc(NC(=O)COc2ccc3c(c2)OCO3)cc1	0%	-3%	0%	1%	·
O=C1NC(c2cccc(Br)c2)=N/C1=C\c1ccco1	?	?	16%	11µM*	-13%
CSc1ccccc1NC(=O)c1cc(CC(C)C)on1	?	?	21µM*	?	?
CC(C)c1ccc2[nH]c3nc(SCC(=O)N4CCOCC4)nnc3c2c1	4%	-1%	-7%	6.7µM*	?
CC(=O)Nc1cccc(-c2cn3ccccc3n2)c1	27%	16%	13%	19µM*	?
CCOC(=O)C1CCCN(C(=O)CCC(=O)Nc2ccc3nc(N4CCOCC4)cc(C)c3c2)C1 (stereo not given)	?	?	?	17µM*	·
Nc1cccc2cc(-c3ccccc3)oc12	?	4µM*	?	4.8µM*	·
O=c1oc2ccccc2cc1-c1nc(-c2ccccc2)no1	1.1µM*	0.45µM*	?	0.54µM*	11µM*
O=C(COC(=O)c1cnccn1)c1ccc(-c2ccccc2)cc1	-5%	-1%	2%	?	·
COc1ccc(CNC(=O)C2CCCN(S(=O)(=O)c3ccc4c(ccn4C)c3)C2)c(OC)c1 (stereo not given)	·	·	·	0%	·
COc1ccccc1CN1CCCC2(CCN(C(=O)c3cnccn3)CC2)C1	·	·	·	·	-10%
CC(C)=CC(=O)Nc1ccc(OCc2ccccc2)cc1	?	?	?	13µM*	17%
O=C(CSc1ccc2ccccc2n1)NCc1ccc2c(c1)OCO2	-7%	-5%	0%	?	-21%
Cn1cnnc1SCc1ccc(C(=O)N/N=C/c2cccs2)cc1	-23%	2%	11%	17µM*	?
COc1ccc(/C=C/C(=O)c2ccc(O)cc2O)cc1OC	·	·	·	·	-89%
Cc1cc(CN(C)C(=O)c2cc(COc3ccc(C)c(C)c3)on2)on1	1.4µM*	2.5µM*	16µM*	12µM*	·
CC(C)c1ccc(/C=N/NC(=O)c2ccc(-n3cnnn3)cc2)cc1	-1%	-1%	-6%	5.4µM*	·
Cc1cc(/C=C\c2ccccc2)nc2ccccc12	?	23%	?	1.5µM*	·
O=C(c1cc2c(=O)n3ccccc3nc2s1)N1CCN(c2cccc(Cl)c2)CC1	-1%	-2%	?	2%	·
O=C(NNC(=O)c1cccc(C(F)(F)F)c1)c1ccncc1	-4%	1%	2%	-11%	·
Cc1[nH]c(=O)[nH]c(=O)c1C1N2CC3(C(C)C)CN1CC(C(C)C)(C2)C3=O (stereo not given)	·	·	·	2%	-6%
COC(=O)/C=C1\S/C(=N/NC(=O)c2ccccc2)NC1=O	-1%	0%	8%	?	?
COc1ccc(CNC(=O)CCCn2ncn3c(cc4occc43)c2=O)cc1	-2%	0%	1%[9.26 µM]	4%	·
COc1ccc(C(=O)/C(=C/c2cccs2)c2nc3ccccc3o2)cc1	3.5µM*	4µM*	?	-12%	-72%
Oc1ccc(/C=N/N2CCN(c3ccccn3)CC2)cc1	-1%	1%	14%	?	·
Cc1ccc(C(=O)Nc2nnc(CC(=O)N/N=C/c3ccc(O)c(O)c3)s2)cc1	-5%	20%	6%	4.8µM*	·

Screens: PubChem BioAssay, National Center for Advancing Translational Sciences (NCATS)
